Source: PubChem BioAssay (Tox21)
Results filed as inconclusive are left out. Unmarked numbers belong to inactive results. The source made the active and inactive calls. The call rests on the fitted dose curve; in most records, active means well fitted activation curve with a large enough effect in the repeat runs; inconclusive means weak or mixed curves; inactive means no such curve, though single readings can be large or run the other way.

Molecular target: Aryl hydrocarbon receptor (Homo sapiens) (UniProt P35869)
Sequence (P35869 whole entry, looked up): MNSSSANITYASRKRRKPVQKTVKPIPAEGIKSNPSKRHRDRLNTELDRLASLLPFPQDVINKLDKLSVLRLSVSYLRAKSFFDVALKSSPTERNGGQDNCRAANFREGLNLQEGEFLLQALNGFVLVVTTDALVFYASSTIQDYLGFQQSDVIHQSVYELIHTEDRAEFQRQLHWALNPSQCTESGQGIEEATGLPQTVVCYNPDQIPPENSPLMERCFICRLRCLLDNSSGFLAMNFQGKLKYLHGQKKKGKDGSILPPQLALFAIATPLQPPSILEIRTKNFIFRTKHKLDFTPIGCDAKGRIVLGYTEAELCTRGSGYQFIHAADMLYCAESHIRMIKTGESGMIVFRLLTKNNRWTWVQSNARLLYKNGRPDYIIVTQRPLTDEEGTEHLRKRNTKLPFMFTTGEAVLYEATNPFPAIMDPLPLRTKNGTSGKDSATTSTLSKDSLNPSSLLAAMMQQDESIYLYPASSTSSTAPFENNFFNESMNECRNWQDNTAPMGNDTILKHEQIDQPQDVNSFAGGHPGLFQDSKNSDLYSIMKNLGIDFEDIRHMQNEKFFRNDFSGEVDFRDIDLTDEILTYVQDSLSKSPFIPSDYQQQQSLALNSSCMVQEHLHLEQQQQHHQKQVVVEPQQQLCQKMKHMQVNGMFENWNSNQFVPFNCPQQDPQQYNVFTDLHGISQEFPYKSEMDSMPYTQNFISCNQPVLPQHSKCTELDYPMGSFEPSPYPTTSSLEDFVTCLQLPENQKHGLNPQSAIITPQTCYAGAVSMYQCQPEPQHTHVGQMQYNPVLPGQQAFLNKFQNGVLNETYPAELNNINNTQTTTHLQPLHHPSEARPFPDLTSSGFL
Assay: qHTS assay to identify small molecule that activate the aryl hydrocarbon receptor (AhR) signaling pathway (AID 743085); further: nearly all actives have a fitted effect of over 15% in size;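 on activation: HG2L7.5c1 human HepG2 liver cells with stably integrated DRE-driven firefly reporter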
Conditions: HepG2 AhR-luc (HG2L7.5c1), luciferase, 24 h; series mostly up to 70.3 µM; activation: at the top concentration
Excerpt: U.S. Tox21 Program National Center for Advancing Translational Sciences [NCATS] NIH Chemical Genomics Center [NCGC] U.S. Environmental Protection Agency [EPA] National Institutes of Environmental Health Sciences [NIEHS] National Toxicology Program [NTP] U.S. Food and Drug Administration [FDA] Tox21 Assay overview: The Aryl hydrocarbon Receptor (AhR), a member of the family of basic helix-loop-helix transcription factors, is crucial to adaptive responses to environmental changes. AhR mediates cellular responses to environmental pollutants such as aromatic hydrocarbons through induction of phase I and II enzymes but also interacts with other nuclear receptor signaling pathways. A cell based HepG2-AhR-luc assay (HG2L7.5c1 cell line, developed by Dr. Michael S. Denison, University of California at Davis, was used to assess the activation of AhR. HepG2 (human hepatocellular carcinoma) cells were stably transfected with an Ah receptor-responsive firefly luciferase reporter gene plasmid containing 20 dioxin responsive elements and luciferase reporter gene. Increased luciferase activity can be used to identify the compounds that induce AhR activation.
Tox21 Assay Protocol Summary: 4000 cells in 5 uL/well were dispensed into white wall/solid bottom 1536-well plates using a Multidrop Combi (Thermo Fisher Scientific Inc., Waltham, MA) dispenser. After the assay plates were incubated at 37C for 5 h, 23 nL of compound or DMSO vehicle was transferred to the assay plates by a pintool station (Kalypsys, San Diego, CA). The plates were incubated at 37C for 24 hr. After 1 ul/well of CellTiter-Fluor reagent (Promega, Madison, WI) was added into the assay plates using a Flying Reagent Dispenser (FRD) (Aurora Discovery, CA), the assay plates were incubated at 37C for 30 min. The fluorescence intensity in the plates was measured using a ViewLux plate reader (PerkinElmer, Shelton, CT), followed by the addition of 4 uL of ONE-Glo Luciferase Assay reagent (Promega) using an FRD (Aurora Discovery). After the assay plates were incubated at room temperature for 30 min, luminescence intensity was measured using a ViewLux plate reader (Perkin Elmer).
On the % scale 0 is the no-effect control and ±100 the full control effect; potency means the concentration at half of the fitted maximal effect.

| Structure (SMILES) | activation | Potency |
| --- | --- | --- |
| O=C(Cl)c1cc(Cl)cc(Cl)c1 | -1.88% [at 95 µM] |  |
| CCOC(OCC)OCC | -1.19% |  |
| CC(Cc1ccccc1)(NC(=O)CN)c1ccccc1 (stereo not given) | -0.399% |  |
| CC1(C)CC(O)CC(C)(C)N1[O] | 3.04% |  |
| CCCCCCCCCC(C)C=O (stereo not given) | 4.55% |  |
| O=C(O)CCc1nc2ccccc2[nH]1 | 2.65% |  |
| N#Cc1ccc(CC(=O)c2cccc(C(F)(F)F)c2)cc1 | -0.753% |  |
| COc1cc(CNC(=O)CCCC/C=C/C(C)C)ccc1O |  | inactive |
| CCCCOC(=O)C(C)Oc1ccc(Oc2ccc(C(F)(F)F)cn2)cc1 (stereo not given) | -0.0555% |  |
| C=CC(C)(O)CC/C=C(/C)CCC=C(C)C (stereo not given) | -0.755% |  |
| COc1cccc([C@H](O)C2CCN(CCc3ccc(F)cc3)CC2)c1OC | -0.263% |  |
| C/C(=C\C(C)CC(C)CC(C)C)C1CC(=O)OC1=O (stereo not given) | 5% |  |
| Oc1ccc(Oc2ccccc2)cc1 | 2.2% |  |
| O=c1[nH]nc(-c2ccc([N+](=O)[O-])o2)o1 | 3.56% |  |
| CCCCCCCCCCCCCCCCC(=O)O | -1.32% |  |
| NC(=O)c1ccccc1 | -1.1% [at 95 µM] |  |
| Cc1cc(C)c(C)c(O)c1 | -1.16% |  |
| CC[C@H](NC(C)C)[C@H](O)c1ccc(O)c2[nH]c(=O)ccc12 | 2.18% |  |
| CCCCOc1ccc(N)cc1 | 6.66% |  |
| NCCOCCOCCN | -0.281% |  |

| Structure (SMILES) | activation | Potency |
| --- | --- | --- |
| COc1ccc(CN(CCN(C)C)c2ncccn2)cc1 | -1.03% |  |
| CC(=O)S[C@H](C(=O)N[C@H]1Cc2ccccc2[C@H]2CCC[C@@H](C(=O)O)N2C1=O)C(C)C | 0.491% |  |
| CC(C)Oc1ccccc1O | -0.117% |  |
| O=C1OC(=O)C2CC=CCC12 (stereo not given) | 1.13% [at 95 µM] |  |
| CCCN(C1CCN(C(=O)C2CCNCC2)CC1)[C@@H]1CCc2ccc(OC)cc2C1 | -0.26% |  |
| CC1=C(C)C(=O)C(CCCCC#CCCCC#CCO)=C(C)C1=O |  | 11.9 µM (active) |
| C/C(=C(\CCO)SS/C(CCO)=C(\C)N(C=O)Cc1cnc(C)nc1N)N(C=O)Cc1cnc(C)nc1N | -0.33% |  |
| CC(C)(Cc1c[nH]c2ccccc12)NCC(O)COc1ccccc1C#N (stereo not given) |  | 29.8 µM (active) |
| CC(=O)Nc1cccc(N)c1 |  | 62 µM (active) |
| O=C(O)c1ccccc1-n1cc(C(=O)O)c(=O)c2cc(Nc3c(F)cc(F)cc3Cl)c(Cl)cc21 | -0.361% |  |
| O=C(c1ccc(Cl)cc1)c1ccc(Cl)cc1 | -0.0939% |  |
| O=C(Nc1ccc2c(c1)Cc1ccccc1-2)C(F)(F)F |  | 61.1 µM (active) |
| CCC(=O)O[C@@H]1C[C@H]2CC[C@]1(C)C2(C)C | -0.755% |  |
| Clc1cccc(C(c2ccc3nc[nH]c3c2)n2ccnc2)c1 (stereo not given) |  | 2.66 µM (active) |
| CCOC(=O)CC(O)(CC(=O)OCC)C(=O)OCC | -0.644% |  |
| O=C1c2ccccc2C(=O)C1c1ccc2cc(S(=O)(=O)O)cc(S(=O)(=O)O)c2n1 | 8.39% [at 95 µM] |  |
| CO[C@@H]1COCC[C@@H]1N[C@@H]1CC[C@@](C(=O)N2CCc3ncc(C(F)(F)F)cc3C2)(C(C)C)C1 | -0.548% |  |
| O=[N+]([O-])c1cccc(I)c1 | 0.456% |  |
| c1ccc(CN(Cc2ccccc2)Cc2ccccc2)cc1 | 4.8% |  |
| O=C(O)COCC(=O)O | 1.23% [at 95 µM] |  |
